{
  "source": "PubChem BioAssay (NCI)",
  "tested_on": "HL-60(TB) leukemia",
  "assay": "NCI-60 one-dose screen, 48 h (100 = growth as untreated, 0 = no growth, -100 = all killed)",
  "settings": "10 µM unless noted",
  "note": "The panel holds about 83,000 compounds, 20% with a hit somewhere; the sample as a whole holds those more often.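 Note: values are percent growth. 100 is the growth of untreated cells, values between 100 and 0 indicate rising inhibition; between -100 and 0 indicates cell death.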 Values without a mark were called inactive. Calls of active or inactive are those of the source. The calls were made as follows: active = growth percent below 10; inactive = the rest.",
  "data": [
    {"smiles": "CC(C)CSc1nc(NCCc2c[nH]c3ccccc23)c(C#N)c(-c2ccc(Cl)cc2)n1", "values": [
      {"measurement": "growth", "value": 47.5, "unit": "%"}
    ]},
    {"smiles": "Cc1nn(-c2ccccc2)c2nc(C)n(CC(=O)N/N=C/c3ccccc3O)c(=O)c12", "values": [
      {"measurement": "growth", "value": "7.2% (active)"}
    ]},
    {"smiles": "COc1ccc(/C=C/c2nc3ccccc3c(=O)n2CC(=O)Nc2ccc(OC)cc2)cc1", "values": [
      {"measurement": "growth", "value": 82, "unit": "%"}
    ]},
    {"smiles": "Cc1ccc(-n2c(-c3cc4ccccc4nc3Cl)noc2=O)cc1", "values": [
      {"measurement": "growth", "value": 85.1, "unit": "%"}
    ]},
    {"smiles": "COc1ccc(-c2nc(-c3ccccc3)c(-c3ccccc3)n2-c2ccc(S(=O)(=O)Nc3ncccn3)cc2)cc1OC", "values": [
      {"measurement": "growth", "value": 89, "unit": "%"}
    ]},
    {"smiles": "CC1=C(C(=O)c2ccccc2)C(c2ccc(-n3cncn3)cc2)n2c(nc3ccccc32)N1", "note": "(centres undefined)", "values": [
      {"measurement": "growth", "value": 86.9, "unit": "%"}
    ]},
    {"smiles": "COc1ccc(NC(=O)CSc2nnc(-c3ccc4nc(-c5ccc(Cl)cc5)[nH]c4c3)o2)cc1", "values": [
      {"measurement": "growth", "value": 63, "unit": "%"}
    ]},
    {"smiles": "O=C(CN1CCN(c2ncnc3c2cnn3-c2ccccc2)CC1)Nc1nncs1", "values": [
      {"measurement": "growth", "value": "-45.5% (active)"}
    ]},
    {"smiles": "CCOC(=O)/C(F)=C/C1CC1C(c1ccccc1)c1ccccc1", "note": "(centres undefined)", "values": [
      {"measurement": "growth", "value": "-7.32% (active)"}
    ]},
    {"smiles": "CCOC(=O)c1ccc(NC(=S)NC(=O)c2ccc(NC(=O)C(C)C)cc2OC)cc1", "values": [
      {"measurement": "growth", "value": 46.3, "unit": "%"}
    ]},
    {"smiles": "Nc1cc2ccccc2c(=O)n1NC(=O)c1ccccc1", "values": [
      {"measurement": "growth", "value": 101, "unit": "%"}
    ]},
    {"smiles": "O=C(NNc1ccccc1)n1c(=O)c2ccccc2c(=O)n1-c1ccccc1", "values": [
      {"measurement": "growth", "value": 82.7, "unit": "%"}
    ]},
    {"smiles": "Cc1c(C(=O)NNC(=O)c2ccc(Cl)cc2)nnn1-c1ccc(Br)cc1", "values": [
      {"measurement": "growth", "value": 102, "unit": "%"}
    ]},
    {"smiles": "COc1ccc2[nH]c(=O)c(CSc3nccc(-c4ccc(Cl)cc4)n3)cc2c1", "values": [
      {"measurement": "growth", "value": 29.3, "unit": "%"}
    ]},
    {"smiles": "CN(C)CCn1c2ccccc2c2nc3ccc([N+](=O)[O-])cc3nc21", "values": [
      {"measurement": "growth", "value": "5.67% (active)"}
    ]},
    {"smiles": "COc1ccc(-c2cc(C(=O)Oc3ccc(C=O)cc3OC)nn2-c2ccc(S(C)(=O)=O)cc2)cc1", "values": [
      {"measurement": "growth", "value": 86.5, "unit": "%"}
    ]},
    {"smiles": "CCC(C)(C)c1ccc(OCCCCN2CCN(c3ccncc3)CC2)cc1", "values": [
      {"measurement": "growth", "value": "-57.7% (active)"}
    ]},
    {"smiles": "CN(C)CCCNC(=S)Nc1ccc(/C=C/c2ccc(Cl)cc2)cc1", "values": [
      {"measurement": "growth", "value": "-22.4% (active)"}
    ]},
    {"smiles": "Cn1cc(-c2nnc(N)nc2-c2c[nH]c3ccccc23)c2cccnc21", "values": [
      {"measurement": "growth", "value": 13.5, "unit": "%"}
    ]},
    {"smiles": "COc1ccsc1/C=N/NC(=O)c1[nH]c2ccc(Br)cc2c1-c1ccccc1", "values": [
      {"measurement": "growth", "value": "-33.3% (active)"}
    ]},
    {"smiles": "COc1cc(C2CC(c3cc(OC)c(OC)c(OC)c3)=Nc3c(N)nc(N)nc3N2)ccc1Oc1nc(Nc2ccc(F)cc2)nc(N(C)C)n1", "note": "(centres undefined)", "values": [
      {"measurement": "growth", "value": "8.45% (active)"}
    ]},
    {"smiles": "CC(=O)c1cc(C(=O)c2ccc3c(c2)NC(=O)CO3)n2ccc3ccccc3c12", "values": [
      {"measurement": "growth", "value": 94.7, "unit": "%"}
    ]},
    {"smiles": "Cc1nc2c(cnn2-c2ccccc2)c(=O)n1-c1ccc(NC(=O)c2ccc(F)cc2)cc1", "values": [
      {"measurement": "growth", "value": 42.5, "unit": "%"}
    ]},
    {"smiles": "CCN(CC)c1ccnc(CNCCSC(c2ccccc2)(c2ccccc2)c2ccc(C)cc2)c1", "values": [
      {"measurement": "growth", "value": "-52.3% (active)"}
    ]},
    {"smiles": "COc1cc(C2CC(c3cc(OC)c(OC)c(OC)c3)=NN2C(C)=O)ccc1OCc1ccccc1", "note": "(centres undefined)", "values": [
      {"measurement": "growth", "value": 21.5, "unit": "%"}
    ]},
    {"smiles": "Cc1ccc(C(=O)Nc2ccc(-n3ccnc3)c(C(F)(F)F)c2)cc1C#Cc1cnc2cccnn12", "values": [
      {"measurement": "growth", "value": "-19.6% (active)"}
    ]},
    {"smiles": "Nc1nc(-c2ccccc2)c(N=Nc2ccc([N+](=O)[O-])cc2Cl)s1", "values": [
      {"measurement": "growth", "value": 98.1, "unit": "%"}
    ]},
    {"smiles": "N=C1N=C(SCc2nc3ccccc3[nH]2)NC(=O)/C1=C/c1ccc(Cl)cc1", "values": [
      {"measurement": "growth", "value": 102, "unit": "%"}
    ]},
    {"smiles": "COc1c(F)ccc(C(=O)Nc2ccc3nc(NC(=O)C4CCCN(S(=O)(=O)c5cccc(C(F)(F)F)c5)C4)sc3c2)c1F", "note": "(centres undefined)", "values": [
      {"measurement": "growth", "value": 72.1, "unit": "%"}
    ]},
    {"smiles": "O=C(CSc1nnc(-c2ccc3nc(-c4ccccc4)[nH]c3c2)o1)Nc1ccc(Br)cc1", "values": [
      {"measurement": "growth", "value": 51.3, "unit": "%"}
    ]},
    {"smiles": "O=C(N/N=C/c1ccc(-c2ccc(O)cc2)s1)c1[nH]c2ccc(Br)cc2c1-c1ccccc1", "values": [
      {"measurement": "growth", "value": "-12.4% (active)"}
    ]},
    {"smiles": "Fc1ccc(-c2csc(Nc3cccc(Nc4nc(-c5ccc(F)cc5)cs4)c3)n2)cc1", "values": [
      {"measurement": "growth", "value": 74.3, "unit": "%"}
    ]},
    {"smiles": "O=C1Nc2cc(Cl)ccc2/C1=C/c1cccc(OCc2ccccn2)c1", "values": [
      {"measurement": "growth", "value": "-9.79% (active)"}
    ]},
    {"smiles": "CN1CCN(c2ccc(C(=O)/C=C/c3ccc(OC(F)F)cc3)cc2)CC1", "values": [
      {"measurement": "growth", "value": "-26.7% (active)"}
    ]},
    {"smiles": "C/C(=N\\N=C1/C(=O)Nc2ccc(Cl)cc21)c1ccc2c(c1)Nc1ccccc1S2", "values": [
      {"measurement": "growth", "value": "8.43% (active)"}
    ]},
    {"smiles": "Cc1ccc(C(=O)Nc2cc(-n3cnc(F)c3)cc(C(F)(F)F)c2)cc1C#Cc1cnc2cccnn12", "values": [
      {"measurement": "growth", "value": 23.5, "unit": "%"}
    ]},
    {"smiles": "C=C1CC[C@@H]2[C@]3(C)COC(c4cn[nH]c4-c4cccc(Br)c4)O[C@@H]3CC[C@@]2(C)[C@@H]1C/C=C1/C(=O)OCC1O", "note": "(some centres undefined)", "values": [
      {"measurement": "growth", "value": "-16.3% (active)"}
    ]},
    {"smiles": "COc1cnc2c(c1)C(=O)c1c-2n(CCCNC(C)C)c(=O)c2cc(OC)c(OC)cc12", "values": [
      {"measurement": "growth", "value": 62.8, "unit": "%"}
    ]},
    {"smiles": "COc1ccc2c3nc4cc(C)c(C)cc4nc3n(CCN(C)C)c2c1", "values": [
      {"measurement": "growth", "value": "-45.3% (active)"}
    ]}
  ]
}
